Source: PubChem BioAssay (NCI)
About 79,000 compounds went through this panel and 15% of them were active in at least one assay; those are over-represented in the sample as a whole. Calls of active or inactive are those of the source. Cut-off read from the data, not from the text of the source: active = growth inhibition above about 70%; inactive = the rest.

Test: NCI Yeast Anticancer Drug Screen. Data for the rad14 strain (AID 159);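 note: 0% = growth of vehicle-treated control cultures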
Conditions: S. cerevisiae rad14 strain growth inhibition, stronger effect = higher value
Experimental: Growth inhibition of yeast strains with defined genetic alterations is measured as a screen for potential anti-cancer activity. Selected strains with alterations in DNA damage repair or cell cycle control were exposed to compounds and growth inhibition was measured relative to vehicle treated controls. The strain used in this assay is rad14

Measured: growth inhibition

O=C(O)Cc1cc(F)ccc1C(=O)O
inactive: at 1.2 µM 0% | at 3.7 µM -2% | at 11.0 µM 4% | at 33.0 µM 14% | at 100.0 µM 51%

CC[n+]1oc(C(=O)c2ccc(Cl)cc2)c(-c2ccccc2)c1-c1ccccc1.[Cl][Fe]([Cl])([Cl])[Cl]
inactive: at 1.2 µM 2% | at 3.7 µM 6% | at 11.0 µM 12% | at 33.0 µM 28% | at 100.0 µM 57%

O=c1[nH]c2ccc(Cl)cc2o1
inactive: at 1.2 µM -44% | at 3.7 µM -38% | at 11.0 µM -28% | at 33.0 µM -35% | at 100.0 µM -32%

c1ccc2cc(NCNc3ccc4ccccc4c3)ccc2c1
inactive: at 1.2 µM 1% | at 3.7 µM 1% | at 11.0 µM 0% | at 33.0 µM -13% | at 100.0 µM 16%

Cc1sc2ccc3ccccc3c2[n+]1C
active: at 100.0 µM 85%
inactive: at 1.2 µM -34% | at 3.7 µM -22% | at 11.0 µM -29% | at 33.0 µM -28%

COc1ccc(NC(=O)CC2SC(=Nc3ccccc3C)NC2=O)c([N+](=O)[O-])c1 (stereo not given)
active: at 100.0 µM 97%
inactive: at 1.2 µM -2% | at 3.7 µM -2% | at 11.0 µM 1% | at 33.0 µM 10%

CC(C)C(C)/C=C\C(C)C1CCC2C3=CC=C4CC(O)CCC4(C)C3CCC21C (stereo not given)
inactive: at 1.2 µM -1% | at 3.7 µM 6% | at 11.0 µM 1% | at 33.0 µM -2% | at 100.0 µM 27%

O=C1c2ccccc2C(=O)N1CCCC(=O)n1cc(F)c(=O)[nH]c1=O
inactive: at 1.2 µM -33% | at 3.7 µM -40% | at 11.0 µM -26% | at 33.0 µM -7% | at 100.0 µM 40%
